Hits are enriched below; roughly 4.2% of the tested compounds scored in any of these assays.
PfHsp90 set2 = growth inhibition of PfHsp90-expressing yeast, primary screen, antimalarial PfHsp90 inhibitor project, S. cerevisiae, BacTiter-Glo luminescence, single point, set 2; BacTiter-Glo ATP, 48 h; yeast lacking PDR1 and PDR3 efflux regulators; inhibition, % at 9.4 µM; actives 0.32% (n = 310,000);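 active means every replicate shows inhibition above about 80%, whatever the replicate mean, limit read from the data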;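 further: 0% = DMSO neutral controls and 100% = 20 µM radicicol positive controls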
tim23-1 inh = growth inhibitors of tim23-1 mutant yeast, primary screen, luminescence, uHTS | S. cerevisiae tim23-1 growth, BacTiter-Glo luminescence, 24 h | inhibition, % at 20 µM | actives 1.3% (n = 330,000);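 active means growth inhibition of the mutant yeast at or above 50%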;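 further: temperature-sensitive mutant grown at 25 °C; plate controls were DMSO-treated mutant yeast for no effect and medium wells lacking yeast for full effect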
tim10-1 inh = growth inhibitors of tim10-1 mutant yeast, primary screen, luminescence, uHTS | inhibition, % at 20 µM | actives 2.2% (n = 330,000) | S. cerevisiae tim10-1 ts strain growth, BacTiter-Glo, 24 h;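 active means inhibition of at least 40%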;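 further: mutant grown at 25 °C; 0% = DMSO wells with yeast and 100% = wells holding no yeast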
NLRP3 yeast inh = NALP3 inflammasome inhibitors in reconstituted yeast, primary screen, luminescence, uHTS | Yeast reconstituted NLRP3/ASC/caspase-1, beta-gal luminescence, 24 h | inhibition, % at 10 µM | actives 0.39% (n = 330,000);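 active means inhibition of 50% or more; inactive means inhibition below 50%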;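 further: plate controls were induced DMSO wells for no effect and uninduced yeast grown without galactose for full effect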
NALP1 yeast inh = NALP1 inflammasome inhibitors in reconstituted yeast, colorimetric, S. cerevisiae, triplicate retest | inhibition, % at 10 µM | S. cerevisiae NALP1/ASC/caspase-1 growth, X-gal OD620, 72 h | actives 0.61% (n = 280,000) | AID 2071, 2009; in the data active means inhibition mostly above about 24%, no sharp cut-off; inactive means mostly below about 32%
TIM10 inh = growth inhibitors of isogenic TIM10 control yeast, primary screen, counter-screen for tim10-1 yeast inhibitor project, luminescence, uHTS; S. cerevisiae TIM10 strain growth, BacTiter-Glo luminescence, 24 h; actives 1.4% (n = 330,000); inhibition, % at 10 µM;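 active means inhibition of 40% or more at the single tested concentration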;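 further: wild-type TIM10 isogenic control strain grown at permissive 25 °C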
The depositor's hits bear a star; . = not tested or not shown.

SMILES | PfHsp90 set2 | tim23-1 inh | tim10-1 inh | NLRP3 yeast inh | NALP1 yeast inh | TIM10 inh
CN1CCN(C(c2ccccn2)c2cc(Cl)c3cccnc3c2O)CC1 (stereo not given) | 103* | 34 | -23 | 37 | 14 | -38
Cc1cc(C)c(NS(=O)(=O)c2ccc(NC(=O)/C=C/C(=O)O)cc2)c(C)c1 | . | 7 | 9 | -7 | 51* | 6
Cc1cccc(NC(=O)CSc2c3c(nc4ccccc24)CCC3)n1 | -31 | 16 | 24 | 12 | -5 | 14
COc1cccc(Cn2cc(N)cn2)c1 | -15 | -1 | -3 | 19 | -3 | 8
O=C(c1ccc(F)cc1)N1CCOCC1 | -10 | 0 | -1 | 4 | 26* | 6
CCCCCC(=O)N1CCCC(c2nc(-c3ccc(OC)cc3)no2)C1 (stereo not given) | 53 | 28 | 35 | 5 | -2 | 34
CC1CCCN(S(=O)(=O)c2ccc(CN3C(=O)c4cccnc4C3=O)cc2)C1 (stereo not given) | 15 | 27 | 2 | 7 | 1 | -1
O=C1CN(C(=O)c2c(F)cccc2F)C(c2ccccc2)c2cc(Br)ccc2N1 (stereo not given) | -6 | 25 | 20 | 12 | 6 | 22
COC(=O)c1cc(NC(=O)Cc2cccs2)cc(C(=O)OC)c1 | 10 | 22 | 9 | 21 | 8 | -4
CN1CCN(CCC(=O)N2c3ccccc3Sc3ccc(C(F)(F)F)cc32)CC1 | -7 | -6 | 5 | 13 | 15 | -2
COc1ccc(S(=O)(=O)NCCOc2ccccc2)cc1C | -16 | 14 | 20 | 9 | 50* | -1
O=C(O)c1cc(-c2ccc(/C=C3\NC(=O)N(c4ccccc4)C3=O)o2)ccc1Cl | 6 | 19 | -13 | 7 | 30* | 10
Cc1ccc2c(c1)N(CC(=O)NC1CCCCCC1)C(=O)c1cccnc1O2 | -29 | 15 | -8 | 10 | 7 | 10
O=[N+]([O-])c1ccc(NN=Cc2cccc3ccccc23)nc1 | 2 | . | . | . | . | .
CC(C)c1ccc(NC(=O)C2CCN(C(=O)[C@@H]3Cc4ccccc4CN3)CC2)cc1 | 7 | 15 | -1 | 3 | 32* | -5
COc1ccc(Nc2nnc(SCc3cc([N+](=O)[O-])cc4c3OCOC4)s2)cc1 | -7 | -17 | 8 | -1 | 44* | 7
COCc1cc(C)nc(N2CCN(Cc3ccccc3)CC2)c1C#N | 13 | -7 | -4 | 10 | 41* | -15
COc1ccccc1-c1ccc(Nc2cccc(C(F)(F)F)c2)nn1 | 1 | -5 | 8 | 3 | 8 | -8
Cc1cccc(NC(=O)/C(C#N)=C\c2ccc(C(=O)O)cc2)c1 | 1 | 0 | 0 | 4 | -4 | 2
COc1cccc(NC(=O)CN2CCc3ccccc3C2)c1 | 6 | 6 | -7 | 34 | 19 | -11
CC(=O)NC1(c2ccccc2)CCN(c2cc(C)nc(-c3ccccc3)n2)CC1 | . | 14 | 11 | 1 | 40* | -6
O=C(Nc1nnc(-c2ccc(F)cc2)o1)c1cc(Cl)sc1Cl | 80* | 10 | -31 | -12 | 36 | 10
CCCCN1CC(=O)N2[C@H]3c4ccccc4OC[C@@H]3[C@H](C(=O)OCC)[C@]2(C)C1=O | -11 | 19 | 7 | 2 | . | -1
CCN(CC)C(c1ccc(F)cc1)c1nnnn1C1CCCCC1 (stereo not given) | 3 | 27 | 31 | 21 | 9 | 25
Cc1ccc(S(=O)(=O)N(C(=O)c2ccncc2)c2ccc(OC(=O)c3ccncc3)cc2)c(C)c1 | 89* | 22 | -17 | 15 | 26 | 5
SMILES | PfHsp90 set2 | tim23-1 inh | tim10-1 inh | NLRP3 yeast inh | NALP1 yeast inh | TIM10 inh
CCOC(=O)C(=Cc1cc(=O)c(OC)co1)C(=O)OCC | -8 | . | . | . | 85* | .
Oc1c(C(Nc2ccccn2)c2cccnc2)cc(Cl)c2cccnc12 (stereo not given) | 103* | 49 | 20 | 31 | 22 | 33
CC(=O)N(C1=C(Cl)C(=O)c2ccccc2C1=O)C1CCCCC1 | 109* | 27 | 21 | 18 | 66* | 36
CN1CCC(N(C)S(=O)(=O)c2ccc(NC(=O)COc3cccc(C(F)(F)F)c3)cc2)CC1 | -21 | -35 | -19 | 5 | . | -10
CCCCn1nnc(NC(=O)c2ccc(-c3ccccc3[N+](=O)[O-])o2)n1 | -5 | 24 | 13 | 18 | 30* | 19
Cc1ccc(S(=O)(=O)NNC(=O)c2snnc2C)cc1 | 9 | 12 | 6 | -9 | 37* | 10
CN(C)CCCN(C(=O)c1ccc(C(=O)c2ccccc2)cc1)c1nc2cc3c(cc2s1)OCO3 | 6 | 22 | 27 | 11 | 24 | 40
C#CCOCCOCCOCCNc1nc(N2CCN(C(=O)CCCCCCCCCCNC(=O)[C@H]([C@@H](C)CC)n3cc(CCCCCN)nn3)CC2)nc(N2CCN(C(=O)CCCCCCCCCCNC(=O)[C@H]([C@@H](C)CC)n3cc(CCCCN=C(N)N)nn3)CC2)n1 | 21 | 40 | 14 | 26 | . | -9
COc1ccc(S(=O)(=O)NCC2CCCN(Cc3cccnc3)C2)cc1 (stereo not given) | 32 | 9 | 5 | 19 | 32* | 3
Cc1noc(C)c1COC(=O)[C@@H](NC(=O)c1ccccc1)C(C)C | -5 | 18 | 6 | 16 | 24* | 6
O=C(NC1CCCN(Cc2ccccc2F)C1)C1CCC1 (stereo not given) | 8 | -5 | -17 | 16 | -1 | -2
O=S(=O)(c1ccc2c(c1)oc1ccccc12)N1CCOCC1 | . | 15 | 7 | 20 | 11 | 14
CC(=O)OCC1=C(C(=O)O)N2C(=O)[C@@H](NC(=O)Cc3cccs3)[C@H]2SC1 | -18 | 7 | 8 | -1 | 136* | 0
CN(C)S(=O)(=O)Nc1cc(Cl)cc(Cl)c1 | -46 | 20 | 27 | -42 | 8 | 22
Cc1cc(N2CCN(c3cccc(C)c3C)CC2)nc(-c2ccccc2)n1 | 135* | -17 | 6 | 17 | -55 | -21
COc1cc(C)nc(NS(=O)(=O)c2ccccc2Cl)n1 | 2 | 4 | -13 | 19 | 39* | 1
CN(C)NC(=S)NC(=O)C12CC3CC(CC(C3)C1)C2 | 22 | 3 | 34 | -2 | -2 | 27
CCn1ncc(C(=O)Nc2cccc(Cl)c2)c1C | . | 18 | 27 | 8 | 45* | 12
O=C(O)c1cccc(CSc2n[nH]c(-c3ccc(Cl)cc3Cl)n2)c1 | 5 | 8 | -7 | 10 | 53* | -3
O=C(CCN1CCC(c2ccccc2)C1)c1ccccc1 (stereo not given) | -3 | 15 | 9 | 36 | 23* | -16
COc1ccc(-c2cc(=O)oc3c(C)c(O)ccc23)cc1 | -29 | 16 | 19 | -5 | 16 | 11
O=C(CCS(=O)(=O)c1ccc(Cl)cc1)N1CCN(c2ccccc2F)CC1 | -5 | 5 | -5 | 19 | 28* | -22
COCCNC(=O)c1cccc(OC2CCN(Cc3ccc(Cl)c(F)c3)CC2)c1 | -6 | -1 | -12 | 19 | 0 | -12
O=C(Nc1ncc(C(F)(F)F)cc1Cl)C1COc2ccccc2O1 (stereo not given) | -15 | 21 | 17 | 15 | 40* | 3
Cc1cc(C)nc(NC2=NCCN2C(=S)Nc2ccc(C)c(C)c2)n1 | 2 | -4 | -1 | 20 | 12 | -23
O=C(CSc1cccc[n+]1[O-])Nc1ccccc1C(F)(F)F | . | 8 | 11 | -4 | . | -3

Screens from PubChem BioAssay.
